Screening results as filed in PubChem.
ALDH1A1 block: inhibitors of human aldehyde dehydrogenase 1A1. P00352. Purified ALDH1A1, NADH fluorescence, propionaldehyde substrate. Potency, µM (highest dose often 75.3 µM), for the others: at the highest dose activity, negative = inhibition, actives largely listed as inhibitors. 220,000 compounds, 7.3% hits;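 note: plate controls were no enzyme wells and a reference inhibitor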
HPGD inh: HPGD (human) dehydrogenase inhibition | P15428 | purified HPGD, NADH fluorescence kinetic, PGE2 substrate | Potency, µM, inactives show top-dose activity change, negative = inhibition, usual class: inhibitors | 150,000 compounds, 4.3% hits | AID 894
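NADH formation kinetics: reaction with 30 uM PGE2 and 1 mM NAD+ (final), 20 nM enzyme, Tris-HCl pH 8 with Tween 20, after 15 min compound preincubation at room temperature. Fluorescence change, last versus first of five reads.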
JMJD2E inh: blocks human JMJD2E demethylase activity; B2RXH2; Potency, µM (top dose mostly 57.1 µM), for inactives: at the top dose activity change, negative = inhibition, usual class: inhibitors; JMJD2E catalytic domain, FDH-coupled NADH fluorescence (FDH is formaldehyde dehydrogenase); 230,000 compounds, 1.6% hits;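 note: 0% = wells with enzyme and -100% = buffer wells without enzyme; nearly all actives have a fitted effect of over 50% in size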
Target sequence (B2RXH2 1-337 limits assumed): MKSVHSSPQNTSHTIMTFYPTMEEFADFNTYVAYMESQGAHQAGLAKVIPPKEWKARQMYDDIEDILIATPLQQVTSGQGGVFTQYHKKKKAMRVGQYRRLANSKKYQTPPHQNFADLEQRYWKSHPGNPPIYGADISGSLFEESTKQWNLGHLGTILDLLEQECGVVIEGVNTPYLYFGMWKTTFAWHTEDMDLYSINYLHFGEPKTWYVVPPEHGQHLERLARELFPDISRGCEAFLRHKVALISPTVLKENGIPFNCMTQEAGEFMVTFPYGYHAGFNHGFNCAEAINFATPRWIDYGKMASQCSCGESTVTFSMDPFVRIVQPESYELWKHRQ
Tau ThT inhib: blocks human tau fibril formation measured by thioflavin T | recombinant tau K18 P301L, heparin-induced fibrillization, ThT fluorescence | 270,000 compounds, 2.1% hits | AID 1460 | Potency, µM (series often up to 57.4 µM), without a hit: at the highest dose activity, negative = inhibition, usual class: inhibitors; active = well fitted curve in the direction sought with a large enough effect; inconclusive = small, poorly fitted or top-dose-only effect, or another doubt; inactive = no such curve, though single readings can be large; an effect the other way counts as inactive or inconclusive; note: nearly all actives have a fitted effect of over 55% in size
Target sequence (P10636 561-689 P618L limits assumed): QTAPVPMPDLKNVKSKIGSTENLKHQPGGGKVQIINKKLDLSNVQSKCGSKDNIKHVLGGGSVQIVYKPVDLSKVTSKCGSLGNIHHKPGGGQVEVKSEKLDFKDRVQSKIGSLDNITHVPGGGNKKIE
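Fibril formation assay: tau K18 P301L at 15 uM with trace Alexa 594 label, heparin inducer 20 uM, pH 7 sodium acetate buffer, 37 C for 6 hr; endpoint ThT signal.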
Tau FP inhib: tau fibrillization inhibition (FP). P10636. K18 P301L tau heparin fibrillization, Alexa594 FP, 6 h. Potency, µM (titrated, usually from 57.7 µM), without a hit: top-dose activity, negative = inhibition, hits mostly inhibitors. 280,000 compounds, 0.39% hits; active = well fitted curve in the direction sought with a large enough effect; inconclusive = small, poorly fitted or top-dose-only effect, or another doubt; inactive = no such curve, though single readings can be large; an effect the other way counts as inactive or inconclusive; note: nearly all actives have a fitted effect of over 55% in size
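Steps: dispense K18 P301L tau (15 uM plus 0.24 uM Alexa 594 tracer, final) in pH 7 sodium acetate; add compound; add heparin (20 uM final); incubate 6 hr, 37 C; add ThT (30 uM final); after 1 hr ambient, read FP.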
Tau fluor counter: counter-screen for tau fibril formation inhibitors; tau K18 P301L Alexa594 fluorescence, heparin fibrillization; Potency, µM (top dose mostly 57.7 µM), without a hit: at the top dose activity change, negative = decrease; 280,000 compounds, 0.93% hits; active = well fitted curve in the direction sought with a large enough effect; inconclusive = small, poorly fitted or top-dose-only effect, or another doubt; inactive = no such curve, though single readings can be large; an effect the other way counts as inactive or inconclusive; note: nearly all actives have a fitted effect of over 55% in size
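Human tau K18 P301L (15 uM unlabeled, 0.24 uM Alexa 594-labeled) in 100 mM sodium acetate pH 7 with 20 uM heparin, 6 hr at 37 C. ThT 30 uM added, 1 hr ambient; Alexa 594 FP and total fluorescence read at 555/632 nm.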
Starred values were filed as active, the others as inactive; ? = inconclusive; · = no result given; [ ] = another dose, or the depositor's remark. Rows were chosen to be rich in hits. Some 9.9% of all compounds tested hit in one or more screens of this group. Unless noted, calls come from the whole dose curve; as a rule, active = well fitted inhibition curve with a large enough effect (not every such curve was filed as active); inconclusive = small, poorly fitted or top-dose-only effect, or another doubt; inactive = no such curve, though single readings can be large or run the other way. Unless noted, % is set by controls: 0 for no effect and ±100 for the full control effect; potency is the fitted concentration of half-maximal effect.

SMILES	ALDH1A1 block	HPGD inh	JMJD2E inh	Tau ThT inhib	Tau FP inhib	Tau fluor counter
Cn1nccc1CNC(=O)c1c(Cl)cnn1C	16%	-2%	9%	-1%	5%	7%
COc1cc(C2NC(=O)c3c(sc4c3CCN(C)C4)N2)ccc1OC(=O)c1ccccc1 (stereo not given)	·	·	·	13µM*	-6%	-14%
CCN1CCCc2cc(CN(CCN3CCOCC3)C(=S)Nc3cccc(OC)c3)ccc21	16µM*	·	-15%	-16%	18%	-24%
Cc1nc2ccc(NC(=O)c3ccc(Cl)c([N+](=O)[O-])c3)cc2s1	5%	-1%	6%	?	-10%	?
Cc1c(Cl)cccc1NC(=O)CCn1nc(C)c2c(C)n(-c3ccccc3)nc2c1=O	·	·	·	7%	2%	-2%
O=c1cc(-c2ccccc2[N+](=O)[O-])oc2ccccc12	?	·	7%	-3%	5%	-2%
Oc1c(C2=NCCNC(C(F)(F)F)=C2)ccc2ccccc12	-4%	·	-26%	6.3µM*	?	?
O=C(O)CCN1C(=O)c2ccc(NC(=O)CSc3ccccc3)cc2C1=O	?	20µM*	-5%	5%	-3%	0%
CC(/C=C1\SC(=S)N(NS(=O)(=O)c2ccccc2)C1=O)=C\c1ccccc1	·	·	17%	10µM*	?	-29%
O=C(C[n+]1ccc(C(=O)N/N=C/c2ccc(O)cc2)cc1)c1ccccc1	1.6µM*	-14%	?	8.9µM*	-16%	?
CC1CCN(S(=O)(=O)c2ccc3nc(Nc4cccc(C(F)(F)F)c4)ccc3c2)CC1	·	·	·	?	28µM*	?
c1ccc(Cn2nnc3c(N4CCc5ccccc5C4)ncnc32)cc1	?	32µM*	?	?	-11%	-20%
O=C1NC(=S)S/C1=C/c1ccc(Oc2cnccn2)cc1	?	·	3%	?	10%	2%
Cc1ccc2oc3c(c(=O)c2c1)C(c1ccc(O)cc1)N(c1nc(C)c(C)s1)C3=O (stereo not given)	·	·	·	?	2%	-23%
CC(=C1C(=O)c2ccccc2C1=O)N1CCN(c2ccc(F)cc2)CC1	18µM*	·	?	?	-1%	?
COc1ccc(N=Cc2nc(-c3ccco3)oc2O)cc1	?	-10%	1%	16µM*	7%	?
O=C(CON1C(=O)c2ccccc2C1=O)c1ccccc1	?	-5%	·	·	·	·
COc1cccc(OC(=O)CSc2nnc(-c3ccc4c(c3)OCO4)o2)c1	·	·	·	-1%	2%	9%
COc1ccc(-n2nnc3c(SCc4ccccc4)ncnc32)cc1	13µM*	16µM*	-22%	-26%	-13%	?
FC(F)(F)c1cc(-c2ccco2)nc(NCc2cccs2)n1	8.9µM*	-16%	?	?	-7%	-21%
[O-]c1c[n+](-c2ccc(-[n+]3cc([O-])on3)cc2)no1	?	·	25µM*	?	5%	-14%
O=S(=O)(CCOc1ccccc1)c1nc2ccccc2[nH]1	6.3µM*	-16%	2%	8%	6%	6%
Cc1ccc(C(=O)c2c(C)oc3c2C(=O)C(=O)c2ccccc2-3)cc1	20µM*	20µM*	6%	3.5µM*	?	-27%
CCOC(=O)c1c(NC(=S)NC(C)=O)sc(C)c1C	2%	-5%	-6%	-14%	-5%	-6%
CC1(/[N+]([O-])=C/c2ccccc2F)CCCCC1=O (stereo not given)	5%	·	1%	-2%	4%	-1%
SMILES	ALDH1A1 block	HPGD inh	JMJD2E inh	Tau ThT inhib	Tau FP inhib	Tau fluor counter
COc1ccc(-n2nc(C(=O)c3cccs3)cc(-c3nc4ccccc4[nH]3)c2=N)cc1	?	-3%	16%	4µM*	-3%	?
CC1CCN(C(=O)CSCc2ccc(Cl)cc2)CC1	3%	-19%	6%	-17%	6%	-11%
COC(=O)c1ccccc1NC(=O)CCC(=O)N1CC(C)Sc2ccccc21 (stereo not given)	·	·	·	-4%	2%	-15%
CCN(CC)CCCNC(=O)Cn1c(-c2cccs2)cc2cc(Cl)ccc21	·	·	·	?	-2%	?
CCCCN(C(=O)Cc1cccs1)c1nnc(-c2cccnc2)s1	18µM*	-14%	?	-9%	8%	-2%
COc1ccc(NC(=O)C2CCN(S(=O)(=O)c3ccc4[nH]c(=O)ccc4c3)CC2)cc1Cl	·	·	·	3%	-2%	-11%
Cc1ccc(N2C(=O)C3C(C2=O)N2C(c4cccs4)C4C(=O)N(c5ccc(C)cc5)C(=O)C4N2C3c2cccs2)cc1 (stereo not given)	3%	-6%	-3%	-9%	?	-10%
CN=c1scc(-c2ccc(OC)cc2)n1/N=C(\C)c1cccnc1	9%	·	-12%	11µM*	1%	?
CCc1ccc(C(=O)c2cnc3ccc(OC)cc3c2N2CCN(CC)CC2)cc1	18µM*	·	3%	-10%	-10%	-6%
Cc1ccc(-c2csc(=Nc3cccnc3)n2CCCN2CCCC2=O)cc1C	7.9µM*	-11%	4%	-2%	2%	5%
CCCNC(=O)CCC(=O)N1Cc2cccc(OC)c2Oc2ncccc21	·	·	·	4%	0%	3%
Cc1ccccc1NC(=O)c1ccc(NS(=O)(=O)c2cc(C(C)(C)C)cc(C)c2C)cc1	2.8µM*	-17%	-6%	-1%	-14%	-26%
CCc1ccc(NC(=O)Cn2c(=O)n(Cc3ccccc3)c(=O)c3oc4ccccc4c32)cc1	·	·	·	?	?	-14%
C=CCN1C(=O)NC(c2ccc(OC)cc2)(C(F)(F)F)S/C1=C(\C#N)c1nnc(N2CCOCC2)n1-c1ccccc1 (stereo not given)	?	-12%	8%	-15%	-5%	6%
COC(=O)c1ccc(CC(=O)c2nc3ccccc3s2)cc1	4%	-8%	-27%	?	-4%	?
Nc1cc(-c2ccc(Cl)cc2)nn1S(=O)(=O)c1cccc2nsnc12	15%	-15%	0%	?	10%	18µM*[quencher]
COc1ccc(-c2cn3cccnc3n2)cc1NC(=O)c1ccccc1C(F)(F)F	·	·	·	-8%	-12%	-11%
CCc1ccc(C2=NN(C(C)=O)C(c3ccco3)C2)cc1 (stereo not given)	-7%	·	0%	?	9%	-12%
O=C(O)C[C@H](S)C(=O)O	-5%[13.5 µM]	-2%	·	·	·	·
N[C@@H](Cc1ccnnc1)C(=O)O	-1%[13.5 µM]	-10%	·	·	·	·
COc1cccc(Cn2nnc3c(=O)[nH]c(C4CCCN(C(=O)c5ccccc5Cl)C4)nc32)c1 (stereo not given)	7.9µM*	14µM*	4%	-19%	8%	-3%
C=CCN1C(=O)C(Cc2ccccc2)S/C1=N/N=C/c1cccs1 (stereo not given)	-13%	-13%	8%	-11%	-9%	-22%
COc1ccc(N=C2NN=C(c3ccc4c(c3)OCCO4)CS2)cc1	25µM*	-3%	-17%	7.1µM*	?	?
O=C(/C=C/c1cccs1)N1CCC2(CC1)Oc1ccc(Cl)cc1C(=O)C21CC(c2ccccc2)=NO1 (stereo not given)	·	·	-6%	-4%	3%	-2%
